In the supplement of paper PMC7156485:
± gives the standard deviation of the averaged measurements.

What was measured:
Conditions in all cases: concentration: 10 µM; 24 h
HCC1569 [1] = assay: cell number relative to DMSO (% of DMSO); higher = more cells (less growth inhibition / toxicity)
Procedure, shortened: (§1)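 In 384-well plates holding 800 HCC1569 or TDF cells per well in RPMI with 10% FBS, compounds were tested at 10 µM for 24 h at 37 °C in triplicate. Fixation used 3.7% formaldehyde. Staining used a rabbit anti-H1.0 antibody with an AlexaFluor 647 secondary, plus DAPI. Each value, H1.0 nuclear intensity or cell number, is a median of replicates shown as percent of the plate control, and HCC1569 values were smoothed for positional effects.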

TDF [2] = assay: as above
Procedure, shortened: as §1

TDF [3] = assay: H1.0 immunofluorescence intensity relative to DMSO (% of DMSO); higher = stronger H1.0 induction, active = 120 or more
Procedure, shortened: as §1

HCC1569 [4] = assay: H1.0 immunofluorescence intensity relative to DMSO (% of DMSO); higher = stronger H1.0 induction, active = 140 or more
Procedure, shortened: as §1
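Wherever H1.0 immunofluorescence intensity relative to DMSO is given: TDF is a line of transformed human dermal fibroblasts of mesenchymal origin.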
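Wherever cell number relative to DMSO is given: TDF denotes transformed human dermal fibroblasts of mesenchymal origin.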

SMILES	cell number (HCC1569 [1])	cell number (TDF [2])	H1.0 immunofluorescence intensity (TDF [3])	H1.0 immunofluorescence intensity (HCC1569 [4])
NC1CCN(O)C1=O (racemic)	101	104	84.3 (inactive)	82.9 (inactive)
CCCCCC(CC(=O)NO)C(=O)NC(C(=O)N1CCCC1CO)C(C)C (stereo not drawn) [Actinonin]	101	89	108 (inactive)	111 (inactive)
C[C@@H]([C@@H](O)c1ccc(O)cc1)N1CCC(O)(c2ccccc2)CC1	102	91.1	94.7 (inactive)	105 (inactive)
O=C(O)C=Cc1ccc(O)c(O)c1 [Caffeic Acid]	99.9	115	87.2 (inactive)	84.5 (inactive)
COc1ccc(C(=O)/C(Cc2cc(OC)c(OC)c(OC)c2)=C(\C(=O)[O-])c2ccc3c(c2)OCO3)cc1.[Na+]	97.7	98.7	88.2 (inactive)	103 (inactive)
O=C1NC(=O)C(c2cnc3ccccn23)=C1c1cn2c3c(cc(F)cc13)CN(C(=O)N1CCCCC1)CC2	66.9	63	138 (active)	176 (active)
COc1cc2nc(N3CCN(C(=O)c4ccco4)CC3)nc(N)c2cc1OC.Cl [Prazosin.HCl]	107	105	92 (inactive)	95.8 (inactive)
Cl.NC(N)=NCCNS(=O)(=O)c1cccc2cnccc12 [HA-1004 hydrochloride]	103	116	87.2 (inactive)	88.4 (inactive)
CN(C)CCCN1c2ccccc2Sc2ccc(Cl)cc21.Cl [Chlorpromazine.HCl]	96.5	99.7	106 (inactive)	113 (inactive)
COc1cc(SC)ccc1C(=O)N1CCC(Cc2ccccc2)CC1 [p38 MAP Kinase Inhibitor VI, JX401]	104	101	96.9 (inactive)	117 (inactive)
CSc1cccc(Nc2ncc3cc(-c4c(Cl)cccc4Cl)c(=O)n(C)c3n2)c1	37.3	6.26	145 (active)	150 (active)
Cc1c(OCC(F)(F)F)ccnc1CS(=O)c1nc2ccccc2[nH]1 (stereo not drawn) [Lansoprazole]	96.3	108	90.1 (inactive)	104 (inactive)
Clc1ccc(C(Cn2ccnc2)OCc2csc3c(Cl)cccc23)c(Cl)c1 (stereo not drawn) [Sertaconazole]	95	97.9	91.4 (inactive)	114 (inactive)
CCCCCC=CCC1OC1C=CC(O)CC=CCCCC(=O)O (stereo not drawn) [Hepoxilin A3]	107	102	93.8 (inactive)	100 (inactive)
CC(=O)NCCc1c(Cc2ccccc2)[nH]c2ccccc12 [N-[2-(2-benzyl-1H-indol-3-yl)ethyl]acetamide]	101	92.4	104 (inactive)	98.9 (inactive)
CCCn1c(=O)c2[nH]c(-c3ccc(S(=O)(=O)O)cc3)nc2n(CCC)c1=O [1,3-Dipropyl-8-p-sulfophenylxanthine]	104	106	90.4 (inactive)	92.6 (inactive)
CC(=O)C1CCC2C3CCC4=CC(=O)CCC4(C)C3CCC12C (stereo not drawn) [Progesterone]	101.3 ± 0.57	99.1 ± 7.3	95.9 (inactive)	102 (inactive)
CC(=O)OCC1(O)CC23CCC4c5ccoc5C=CC4(C)C2CCC1C3 (stereo not drawn) [Kahweol Acetate]	103	95.3	105 (inactive)	98.9 (inactive)
CCCCN1CCC(COC(=O)c2cc(Cl)c(N)c3c2OCCO3)CC1.Cl	102	108	97.7 (inactive)	104 (inactive)
O=C(O)CO.[NH2-].[NH2-].[Pt+2] [Nedaplatin]	94.6	92.6	96.9 (inactive)	104 (inactive)
C=CCc1ccccc1OCC(O)CNC(C)C.Cl (stereo not drawn) [Alprenolol.HCl]	102	105	90.6 (inactive)	102 (inactive)
O=c1ccc2cc3ccoc3cc2o1 [7H-furo[3,2-g]chromen-7-one]	96.4	105	90.3 (inactive)	93.5 (inactive)
c1ccc(-c2ccccn2)nc1 [2,2'-Bipyridyl]	107	95	104 (inactive)	102 (inactive)
CC1(C)CNc2cc(NC(=O)c3cccnc3NCc3ccncc3)ccc21 [Motesanib]	90	91.4	107 (inactive)	106 (inactive)

SMILES	cell number (HCC1569 [1])	cell number (TDF [2])	H1.0 immunofluorescence intensity (TDF [3])	H1.0 immunofluorescence intensity (HCC1569 [4])
CC1OC(OCC2OC(Oc3cc(O)c4c(c3)OC(c3ccc(O)cc3)CC4=O)C(O)C(O)C2O)C(O)C(O)C1O (stereo not drawn) [Narirutin]	101	103	94.7 (inactive)	80.9 (inactive)
c1ccc(-c2cnc(Nc3ccc(OCCN4CCCC4)cc3)s2)cc1 [Flt-3 Inhibitor III]	80.3	74.2	97.1 (inactive)	150 (active)
CC1(C)CC(=O)C2=C(C1)NC(=S)NC2c1cccc(O)c1 (stereo not drawn)	70.7	9.81	152 (active)	118 (inactive)
CC(C)NCC(O)COc1ccc(CC(N)=O)cc1 (stereo not drawn) [S(-)-Atenolol]	101	105	92.2 (inactive)	96.4 (inactive)
COC(=O)/C=C/c1cccc(N(Cc2ccc(-c3ccc(N(C)C)cc3)cc2)C(=O)C2CCCCC2)c1	91.5	95.9	90.7 (inactive)	106 (inactive)
Cc1nc(C)c(C)nc1C [Tetramethylpyrazine]	106	108	92.9 (inactive)	94.2 (inactive)
N[C@@H](Cc1cc(I)c(Oc2cc(I)c(O)c(I)c2)c(I)c1)C(=O)O [L-thyroxine]	103	89.5	97.6 (inactive)	96.6 (inactive)
CC(C)NCC(O)c1ccc(O)c(O)c1.O=C(O)C(O)C(O)C(=O)O (stereo not drawn) [S(+)-Isoproterenol (+)-bitartrate]	105	97.6	91.8 (inactive)	93.4 (inactive)
CN(C)CCCC1(c2ccc(F)cc2)OCc2cc(C#N)ccc21 (stereo not drawn) [Citalopram]	103	114	91.3 (inactive)	100 (inactive)
Cc1nc2sccn2c(=O)c1CCN1CCC(=C(c2ccc(F)cc2)c2ccc(F)cc2)CC1 [Ritanserin]	101	111	88.8 (inactive)	105 (inactive)
COC(=O)C(C)(N)Cc1ccc(O)cc1.Cl (racemic) [alpha-Methyl-DL-tyrosine methyl ester hydrochloride]	101	103	93 (inactive)	94.3 (inactive)
CCCCCCC=CC=CCCCCCCCC(=O)O [(9Z,11E)-Octadecadienoic acid]	97.6	106	99.8 (inactive)	100 (inactive)
O=C(c1ccc(C(=O)N2CCC(N3CCCC3)CC2)c(Nc2ccccc2)c1)N1CCC(N2CCCC2)CC1	99.8	104	86.5 (inactive)	102 (inactive)
CN1CCN(CCCN2c3ccccc3Sc3ccc(C(F)(F)F)cc32)CC1.Cl.Cl [Trifluoperazine dihydrochloride]	87.3	108	107 (inactive)	141 (active)
O=c1[nH]cc(F)c(=O)[nH]1 [5-Fluorouracil]	81.345 ± 0.068	92.4 ± 4.8	97.7 (inactive)	94.5 (inactive)
CC(COc1ccccc1)N(CCCl)Cc1ccccc1.Cl (stereo not drawn) [Phenoxybenzamine hydrochloride]	71.6	69.5	105 (inactive)	107 (inactive)
COc1ccc(-c2cc(=O)c3c(OC)c(OC)c(OC)cc3o2)cc1OC [Sinensetine]	101	99.8	93.9 (inactive)	93.6 (inactive)
COc1ccc2c(c1)CC[C@@H]1[C@@H]2CC[C@]2(C)[C@@H](NCCCCCCN3C(=O)C=CC3=O)CC[C@@H]12.O	97.6	109	99.9 (inactive)	107 (inactive)
Cl.N[C@@H](CCC(=O)O)C(=O)O [L-Glutamic acid hydrochloride]	103	114	90.1 (inactive)	91.5 (inactive)
CNCC(O)c1cccc(O)c1.Cl (stereo not drawn) [Phenylephrine hydrochloride]	107	101	97.5 (inactive)	94.3 (inactive)
Cc1ccc(-c2cc(C(F)(F)F)nn2-c2ccc(S(N)(=O)=O)cc2)cc1 [Celecoxib]	97.7	103	99.1 (inactive)	106 (inactive)
COc1cc(CC2C(=O)OCC2Cc2ccc(OC)c(OC)c2)ccc1O (stereo not drawn)	80.5	74.6	103 (inactive)	156 (active)
CCOC(=O)c1csc(Nc2ccc(Cl)cc2)n1 [ethyl 2-(4-chloroanilino)-1,3-thiazole-4-carboxylate]	97	99.4	99.7 (inactive)	113 (inactive)
